# Measurements from PubChem BioAssay.
# Calls of active or inactive are those of the source.
# Columns and labels:
# [1] = optical density shifts of acrAB sulA E. coli – strain DRC41, OD650, 48 h, E. coli filamentation inducer project, primary screen (AID 1152); settings: higher = more signal, called active from +8 up or from −8 down;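 also: E. coli MC1000 strain DRC41 lacking acrAB efflux pump and sulA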
# [2] = probe aLefty1 binding on compound microarray – biochemical, small-molecule microarray, 635/667 nm fluorescence, primary screen (AID 1153); settings: higher = more signal;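 also: score merges spot fluorescence with signal-to-noise ratio from the scanned slide images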
# [3] = plasmodial surface anion channel blockers, osmotic lysis – cell-based, P. falciparum Indochina, OD700, 1 h, primary screen (AID 1154); settings: P. falciparum Indochina infected RBC osmotic lysis, higher = more signal, called active from +8 up or from −8 down
# [4] = plasmodial surface anion channel blockers, osmotic lysis – cell-based, P. falciparum Indochina, OD700, 2 h, primary screen (AID 1155);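 also: lysis reports solute entry through the parasite surface anion channel PSAC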; settings: P. falciparum Indochina infected erythrocytes, higher = more signal, called active from +8 up or from −8 down
# [5] = changes in parasitized red cell lysis, either direction – P. falciparum Indochina, OD700, 3 h, PSAC antagonist project, primary screen (AID 1156); settings: P. falciparum-infected erythrocytes, osmotic lysis, higher = more signal, called active from +8 up or from −8 down
# [6] = plasmodial surface anion channel blockers, osmotic lysis – cell-based, P. falciparum Indochina, OD700, 18 h, primary screen (AID 1157); settings: P. falciparum Indochina infected erythrocytes, osmotic lysis OD700, 18 h; higher = more signal, called active from +8 up or from −8 down
# [7] = S6 kinase pathway phospho-S6 level changes – cell-based, A549, cytoblot, luminescence, serum-stimulated, primary screen (AID 1158); settings: 5 h, higher = more signal;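 also: serum-stimulated A549 lung adenocarcinoma cells; signal is phosphorylated S6 detected by cytoblot immunostaining with HRP secondary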
# [8] = molecular target: NADPH oxidase 2 (Homo sapiens) (UniProt P04839); assay: compounds shifting NOX2 Amplex Red fluorescence – cell-based, HEK293-NOX2, PMA-stimulated, NOX inhibitor project, primary screen (AID 1159); settings: 45 min, higher = more signal, called active from +8 up or from −8 down; also: test concentration not given here
# [9] = molecular target: NADPH oxidase 4 (Homo sapiens) (UniProt Q9NPH5); assay: compounds shifting NOX4 Amplex Red fluorescence – cell-based, HEK293-NOX4, tetracycline-induced, NOX inhibitor project, primary screen (AID 1160); settings: HEK293-NOX4, Amplex Red H2O2 fluorescence, 45 min; higher = more signal, called active from +8 up or from −8 down
# [10] = molecular target: NADPH oxidase 5 (Homo sapiens) (UniProt Q96PH1); assay: compounds shifting NOX5 Amplex Red fluorescence – cell-based, HEK293-NOX5, NOX inhibitor project, primary screen (AID 1161); settings: HEK293-NOX5, ionomycin, 45 min, higher = more signal
# Sequence of NADPH oxidase 5 (Homo sapiens) (Q96PH1 whole entry, looked up): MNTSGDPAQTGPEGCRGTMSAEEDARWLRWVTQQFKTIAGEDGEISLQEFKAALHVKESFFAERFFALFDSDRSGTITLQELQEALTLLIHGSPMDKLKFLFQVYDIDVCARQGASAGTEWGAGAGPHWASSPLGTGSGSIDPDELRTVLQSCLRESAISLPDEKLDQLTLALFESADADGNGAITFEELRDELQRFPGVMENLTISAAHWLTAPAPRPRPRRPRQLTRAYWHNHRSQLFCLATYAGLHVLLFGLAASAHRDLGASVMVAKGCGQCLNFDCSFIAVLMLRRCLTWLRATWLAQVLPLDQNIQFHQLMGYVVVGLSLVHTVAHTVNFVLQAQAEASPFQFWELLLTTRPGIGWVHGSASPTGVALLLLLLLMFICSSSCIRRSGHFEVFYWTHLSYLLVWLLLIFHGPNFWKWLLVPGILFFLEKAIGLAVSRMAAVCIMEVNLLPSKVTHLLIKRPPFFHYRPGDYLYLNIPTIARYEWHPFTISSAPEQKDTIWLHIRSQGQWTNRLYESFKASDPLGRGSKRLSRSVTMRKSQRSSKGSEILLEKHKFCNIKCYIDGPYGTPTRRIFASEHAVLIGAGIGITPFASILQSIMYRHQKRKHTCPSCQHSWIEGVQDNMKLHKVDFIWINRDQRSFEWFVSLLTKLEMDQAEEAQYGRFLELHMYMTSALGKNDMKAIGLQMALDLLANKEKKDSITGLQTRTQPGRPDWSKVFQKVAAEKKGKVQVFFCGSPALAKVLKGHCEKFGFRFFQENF
# Sequence of NADPH oxidase 2 (Homo sapiens) (P04839 whole entry, looked up): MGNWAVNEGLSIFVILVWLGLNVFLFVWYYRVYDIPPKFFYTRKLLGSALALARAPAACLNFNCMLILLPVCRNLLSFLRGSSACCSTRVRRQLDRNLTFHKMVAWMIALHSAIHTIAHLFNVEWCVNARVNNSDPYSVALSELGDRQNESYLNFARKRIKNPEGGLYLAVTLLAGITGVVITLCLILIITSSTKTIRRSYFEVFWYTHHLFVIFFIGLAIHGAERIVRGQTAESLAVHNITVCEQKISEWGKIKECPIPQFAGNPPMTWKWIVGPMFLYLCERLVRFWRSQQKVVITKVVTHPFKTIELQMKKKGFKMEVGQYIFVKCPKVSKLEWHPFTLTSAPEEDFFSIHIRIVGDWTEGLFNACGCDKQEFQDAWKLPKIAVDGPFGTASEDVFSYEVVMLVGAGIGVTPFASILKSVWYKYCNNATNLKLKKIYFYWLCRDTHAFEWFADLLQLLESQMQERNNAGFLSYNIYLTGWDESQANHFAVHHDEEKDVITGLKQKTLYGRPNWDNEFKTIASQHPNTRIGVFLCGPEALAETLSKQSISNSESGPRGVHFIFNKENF
# Sequence of NADPH oxidase 4 (Homo sapiens) (Q9NPH5 whole entry, looked up): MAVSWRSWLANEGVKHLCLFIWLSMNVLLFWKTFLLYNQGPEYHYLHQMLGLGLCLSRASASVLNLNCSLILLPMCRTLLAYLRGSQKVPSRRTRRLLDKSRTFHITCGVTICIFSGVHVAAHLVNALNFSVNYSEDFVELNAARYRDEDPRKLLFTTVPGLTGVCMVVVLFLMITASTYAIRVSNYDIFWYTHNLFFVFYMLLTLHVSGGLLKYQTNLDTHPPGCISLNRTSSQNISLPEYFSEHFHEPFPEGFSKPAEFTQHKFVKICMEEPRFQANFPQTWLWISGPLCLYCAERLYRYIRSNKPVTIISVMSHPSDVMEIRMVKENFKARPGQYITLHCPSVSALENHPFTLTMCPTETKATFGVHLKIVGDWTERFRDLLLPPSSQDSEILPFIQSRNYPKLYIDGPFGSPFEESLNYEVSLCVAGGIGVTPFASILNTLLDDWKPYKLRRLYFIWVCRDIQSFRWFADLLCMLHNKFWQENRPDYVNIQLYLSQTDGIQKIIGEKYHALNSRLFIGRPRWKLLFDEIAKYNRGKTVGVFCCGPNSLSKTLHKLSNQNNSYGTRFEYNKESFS
Structure (SMILES),z-score [1],composite z-score [2],z-score [3],z-score [4],z-score [5],z-score [6],z-score [7],z-score [8],z-score [9],z-score [10]
COCCOC(=O)N1C(=O)[C@@]2(c3cc(C#CCCO)ccc31)[C@H](C(=O)Nc1nc3ccccc3s1)[C@H]1C(=O)O[C@H](c3ccccc3)[C@H](c3ccccc3)N1[C@@H]2c1ccc(OCCO)cc1,0.372 (inactive),0.352,4.19 (inactive),1.5 (inactive),0.708 (inactive),1.34 (inactive),-0.548,0.82 (inactive),0.462 (inactive),1.37
CCCC#C[Si](O[C@H](CC)c1cn([C@H](CO)Cc2ccccc2)nn1)(C(C)C)C(C)C,1.12 (inactive),0.145,0.442 (inactive),0.479 (inactive),-1.31 (inactive),0.752 (inactive),-0.675,0.819 (inactive),0.272 (inactive),0.493
CN1C(=O)C2C=CC(C(O)C3=C[C@H]4C[C@@H](C3)C4(C)C)N(Nc3ccccc3)C2C1=O (stereo not given in full),-0.318 (inactive),0.202,0.451 (inactive),0.69 (inactive),-0.0209 (inactive),0.852 (inactive),-0.776,-0.945 (inactive),-3.91 (inactive),-2.99
O=C1OCC=C[C@H]2OC34C=CCN(c5ccc6ccccc6c5)C(=O)[C@H]3N(CCCCCCO)C(=O)[C@@H]4[C@@H]12 (stereo not given in full),-0.0903 (inactive),0.0839,3.18 (inactive),0.0422 (inactive),0.966 (inactive),0.525 (inactive),-0.482,1.36 (inactive),0.0322 (inactive),2.12
C=CC[C@]1(C(=O)NCCCOC)N=C(c2ccc(OCCCO)cc2)O[C@H]1c1ccccc1N=[N+]=[N-],0.239 (inactive),0.479,33.6 (active),32.2 (active),3.35 (inactive),8.48 (active),-0.403,-1.06 (inactive),1.33 (inactive),-0.678
COCCOC(=O)N1C(=O)[C@@]2(c3cc(C#Cc4ccc(OC)cc4)ccc31)[C@H](c1ccccc1OCCO)N1[C@H](c3ccccc3)[C@H](c3ccccc3)OC(=O)[C@H]1[C@@H]2C(=O)N1CCN(c2ncccn2)CC1,0.148 (inactive),0.118,3.79 (inactive),3.04 (inactive),1.3 (inactive),1.76 (inactive),-0.133,0.978 (inactive),-0.00787 (inactive),0.882
CCCC[C@H]1OB(O)C[C@H]2C1=C(COc1ccccc1)C[C@H]1C(=O)N(C)C(=O)[C@H]12,-0.882 (inactive),-0.0989,1.31 (inactive),-0.252 (inactive),-0.761 (inactive),0.232 (inactive),-0.149,-0.405 (inactive),0.509 (inactive),0.224
CCN(CC)c1ccc(N2CC=CC34O[C@@H]5/C=C\CCCOC(=O)C5[C@H]3C(=O)N(CCO)[C@@H]4C2=O)cc1 (stereo not given in full),-0.0626 (inactive),0.0999,0.897 (inactive),0.175 (inactive),0.227 (inactive),0.041 (inactive),-0.155,-0.401 (inactive),-0.72 (inactive),0.733
O=C1O[C@H](c2ccccc2)[C@H](c2ccccc2)N2[C@H]1[C@@H](C(=O)N1CCN(c3ncccn3)CC1)[C@]1(C(=O)Nc3ccc(C#CC4=CCCCC4)cc31)[C@H]2c1ccc(O)cc1,0.635 (inactive),0.396,0.706 (inactive),0.574 (inactive),-0.313 (inactive),1.01 (inactive),0.538,0.852 (inactive),0.537 (inactive),0.837
CN(C)C(=O)[C@@]1(Cc2ccccc2CN=[N+]=[N-])N=C(c2ccc(OCCCO)cc2)O[C@H]1c1ccccc1,0.381 (inactive),1.18,20.9 (active),5.46 (inactive),1.59 (inactive),1.45 (inactive),-0.0813,-2.45 (inactive),-0.0483 (inactive),0.524
CCCCC(=C=CC[C@@H](O)c1ccccc1OCCO)CCO,0.086 (inactive),0.0752,9.77 (active),0.899 (inactive),0.631 (inactive),0.576 (inactive),0.289,-0.0172 (inactive),-0.742 (inactive),-1.71
COc1cc2c(cc1O)C(C1CC1)N(Cc1cc3c(cc1Br)OCO3)CC2 (stereo not given),-1.46 (inactive),-0.263,9.09 (active),1.17 (inactive),0.838 (inactive),0.72 (inactive),-0.074,-6.19 (inactive),-3.97 (inactive),-4.81
CCN(CC)c1ccc(N2CC=CC34O[C@@H]5/C=C\CCC(C)OC(=O)C5[C@H]3C(=O)N(C(CO)C(C)C)[C@@H]4C2=O)cc1 (stereo not given in full),0.295 (inactive),0.2,1.82 (inactive),0.585 (inactive),0.975 (inactive),0.674 (inactive),-0.232,0.398 (inactive),-0.502 (inactive),0.855
COc1ccc(C#Cc2ccc3c(c2)[C@]2(C(=O)N3)[C@H](c3ccccc3OCCO)N3[C@H](c4ccccc4)[C@H](c4ccccc4)OC(=O)[C@H]3[C@@H]2C(=O)O)cc1,-0.181 (inactive),1.27,0.123 (inactive),0.267 (inactive),-5.14 (inactive),-0.867 (inactive),0.25,0.441 (inactive),-1.36 (inactive),-0.669
COc1ccc([Si](C)(C)[C@H]2[C@H](CC(=O)N3CCC[C@H]3CO)O[C@@]3(C(=O)N(Cc4cccc(N5C(=O)c6cccc7cccc5c67)c4)c4ccccc43)[C@@H]2C)cc1,-0.577 (inactive),0.302,7.61 (inactive),0.753 (inactive),0.442 (inactive),0.623 (inactive),-0.366,1.35 (inactive),-0.292 (inactive),4.06
C=CCOC(=O)[C@H]1[C@@H]2C(=O)O[C@@H](c3ccccc3)[C@@H](c3ccccc3)N2[C@@H](c2ccc(OCCOC(=O)[C@@H]3C[C@@H]4C(=O)N[C@@H](CCCC[N+](C)(C)C)C(=O)N4[C@@H]3c3ccc(O)cc3)cc2)[C@]12C(=O)Nc1ccccc12,0.443 (inactive),0.0104,-0.906 (inactive),-0.689 (inactive),4.3 (inactive),-1.58 (inactive),1.28,2.42 (inactive),0.568 (inactive),1.41
COc1ccc([Si](C)(C)[C@H]2[C@H](CCn3cc([C@H](O)c4ccccc4)nn3)O[C@@]3(C(=O)N(Cc4cccc(N5CCOC5=O)c4)c4ccccc43)[C@@H]2C)cc1,-0.454 (inactive),-0.249,26.1 (active),9.3 (active),-0.295 (inactive),1.4 (inactive),0.17,0.0189 (inactive),2.51 (inactive),2.28
NC(=O)[C@@H]1[C@H]2C(=O)O[C@H](c3ccccc3)[C@H](c3ccccc3)N2[C@H](c2ccc(O)cc2)[C@@]12C(=O)Nc1ccc(C#CC3(O)CCCCCC3)cc12,-0.723 (inactive),-0.0544,2.28 (inactive),0.912 (inactive),0.904 (inactive),0.812 (inactive),-0.231,0.834 (inactive),-0.258 (inactive),-0.125
COc1ccc([C@H]2OC[C@@H]3CC4(CC=CC4)C(=O)N32)cc1,-0.56 (inactive),0.0406,0.486 (inactive),0.477 (inactive),-0.51 (inactive),0.136 (inactive),-0.516,0.777 (inactive),0.674 (inactive),0.291
NCCCCCNC(=O)[C@@H]1C[C@@H]2C(=O)N[C@@H](Cc3ccccc3)C(=O)N2[C@@H]1c1cccc(OCCO)c1,-0.389 (inactive),-0.101,3.51 (inactive),0.418 (inactive),1.18 (inactive),0.351 (inactive),-0.0201,2.11 (inactive),-0.729 (inactive),0.832
[N-]=[N+]=NCc1ccccc1C[C@]1(C(=O)N2CCOCC2)N=C(c2ccc(OCCCO)cc2)O[C@H]1c1ccccc1N=[N+]=[N-],0.97 (inactive),0.043,30 (active),25.3 (active),2.34 (inactive),1.92 (inactive),1.73,-6.05 (inactive),-2.96 (inactive),-2.7
O=C1OCC=C[C@H]2OC34C=CCN(CCN5CCOCC5)C(=O)[C@H]3N(CCCO)C(=O)[C@@H]4[C@@H]12 (stereo not given in full),0.109 (inactive),-0.147,0.64 (inactive),-0.385 (inactive),1.27 (inactive),-1.19 (inactive),1.08,0.812 (inactive),-1.16 (inactive),0.375
O=C1c2ccccc2[C@@]2(Cc3ccccc3N(CC(F)(F)F)C2=O)[C@H](c2ccc(CO)cc2)N1Cc1ccccc1Cl,0.606 (inactive),-0.677,0.902 (inactive),0.638 (inactive),0.955 (inactive),0.5 (inactive),0.258,0.0997 (inactive),-0.991 (inactive),-0.826
C=CCOC(=O)[C@H]1[C@@H]2C(=O)O[C@@H](c3ccccc3)[C@@H](c3ccccc3)N2[C@@H](c2ccc(OCCOC(=O)[C@H]3C[C@H]4C(=O)N5CCC[C@H]5C(=O)N4[C@H]3c3ccc(O)cc3)cc2)[C@]12C(=O)Nc1ccccc12,-0.827 (inactive),0.227,1.72 (inactive),1.25 (inactive),1.58 (inactive),0.889 (inactive),-0.352,2.25 (inactive),1.39 (inactive),1.87
O=C1c2ccccc2[C@@]2(Cc3ccccc3N(CCN3CCOCC3)C2=O)[C@H](c2ccc(CO)cc2)N1Cc1ccccc1,1.04 (inactive),-0.0479,0.884 (inactive),-0.273 (inactive),-0.378 (inactive),0.646 (inactive),0.215,0.0706 (inactive),-0.582 (inactive),-0.606
